Several values for one entry are separate records, joined by “and”; a condition that tells them apart may be missing. Equal entries are not always repeated. Among all 290,000 compounds or so, about 3,000 (1%) were called active. Rule as the data show it: active = inhibition mostly above about 36% (no sharp cut-off); inactive = mostly below about 34%. The entries come from a sample that favours actives as a whole.
assay: NOD1 signaling inhibitors, primary screen, cell-based, luminescence, uHTS (AID 1578); conditions: NOD1-driven NF-kB luciferase reporter cells, at 4 µM, stronger effect = higher value;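 also: HEK-293T reporter cells stimulated with the NOD1 agonist gamma-tri-DAP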

SMILES	inhibition
O=C(NCc1ccccn1)c1cccc(NS(=O)(=O)c2cccc(F)c2)c1	-15.2% (inactive)
CCn1ncc([N+](=O)[O-])c1C(=O)n1nc(C)cc1C	-22.7% (inactive)
COc1cccc(NC(=O)c2ccccc2N2C(=O)C3C4C=CC(C5CC45)C3C2=O)c1 (centres undefined)	-54.1% (inactive)
COc1ccc(-c2[nH]c(-c3ccccc3)nc2SCC(=O)Nc2nccs2)cc1	82.4% (active)
CCCc1nn2c(N)c(/C=C3\C=Nc4ccccc43)c(=O)nc2s1	-56% (inactive) and -14.1% (inactive)
O=C(COC(=O)c1cc(-c2ccc(Cl)s2)nc2ccccc12)NCc1ccco1	-9.8% (inactive)
CCNC(=S)N/N=C1\C(=O)c2cccc3cccc1c23	47.8% (inactive)
COc1ccc2c(c1)N(C)/C(=C/c1cccc[n+]1C)S2	2.2% (inactive)
Cc1cc(-c2n[nH]c(=S)n2-c2ccc(C)c(C)c2)no1	84% (active)
Fc1ccccc1/C=C1\CCCC2=C1Nc1nnnn1C2c1ccccc1F (centres undefined)	11.4% (inactive)
COc1cc2ncnc(NCc3ccco3)c2cc1OC	-1.4% (inactive)
COC(=O)COc1cccc2c(=O)n(CC(=O)NCCc3ccccc3)ccc12	-38.1% (inactive)
COC(=O)c1cc(=O)n(Cc2ccc3c(c2)OCO3)c(=Nc2ccccc2)s1	73.6% (active)
Cc1nc2c(ccc3nc(NC(=O)Cc4cccc5ccccc45)sc32)s1	-33% (inactive)
Cc1cccc(C)c1-n1nnnc1S(=O)(=O)Cc1ccccc1Cl	-16.2% (inactive)
O=C(COC(=O)c1ccc(Cl)c([N+](=O)[O-])c1)NC1CCCC1	3.2% (inactive)
Cc1ccc2c(c1)c(=O)c1c3n2CCN(C(=O)CCl)C3CC1 (centres undefined)	105% (active)
O=C(Nc1cccnc1Oc1ccc(Cl)cc1)c1cccc2ccccc12	-9.2% (inactive)
COc1cc(OC)cc(C(=O)N[C@H](C(=O)OCc2cc(=O)oc3cc(C)ccc23)C(C)C)c1	-34.2% (inactive)
CS(=O)(=O)N(CC(=O)N1CCCCC1)C1CCCCC1	9.1% (inactive)
CC(C)CC(=O)c1c[nH]c(C(=O)O)c1	-16.9% (inactive)
Cc1cc(Sc2nnc(N)s2)c2ccccc2n1	53.2% (active)
S=c1sc2c(Cl)ncnc2n1-c1ccccc1	69.8% (active)
c1csc(-c2nnc(N3CCOCC3)c3ccccc23)c1	2.4% (inactive)

SMILES	inhibition
Cn1cnc([N+](=O)[O-])c1S(=O)(=O)c1ccc(Cl)cc1	-30.1% (inactive)
COc1ccc(C(=O)NC(CC(=O)O)c2cc([N+](=O)[O-])ccc2Cl)c(SC)c1 (centres undefined)	-14.4% (inactive)
O=C1c2cccc3cc([N+](=O)[O-])cc(c23)C(=O)N1/N=C/c1ccc(O)cc1O	8.5% (inactive)
COc1ccc(CCn2ccc(O)c(Cc3c(F)cccc3Cl)c2=O)cc1OC	55.5% (active)
CCOc1ccc(NS(=O)(=O)c2ccc(NS(=O)(=O)c3cccs3)cc2)cc1	-17.3% (inactive)
CSc1ccccc1-c1n[nH]c(=S)o1	-15% (inactive)
O=C(N1CCN(c2ccccn2)CC1)C(Cl)(Cl)Cl	32.8% (inactive)
Cc1ccc2[nH]c3c(c2c1)CCCC3NCCO (centres undefined)	-12.6% (inactive)
CCc1cc(-c2nc(N)ncc2-c2ccc(Br)cc2)c(O)cc1OC	-5.1% (inactive)
CCOC(=O)c1sc(-c2ccc(F)cc2)cc1N	-18.5% (inactive)
Cc1csc2c(NC3CCN(Cc4ccccc4)CC3)ncnc12	5% (inactive)
C=CCSc1nc2sc3c(c2c(=O)[nH]1)CC(C)(CC)OC3 (centres undefined)	-17.8% (inactive)
Cc1cc(NC(=O)c2cc3ncc(Br)cn3n2)no1	-40.8% (inactive)
CCOCCCNC(=S)NNC(=O)CCn1nc(C)c(Br)c1C	-19.5% (inactive)
O=c1cc(NS(=O)(=O)c2ccccc2)nc(SCc2ccccc2Cl)[nH]1	-0.5% (inactive)
CN(C)c1ccc(C(=O)Nc2nc3c(s2)CCCC3)cc1	25.6% (inactive)
CNC(=O)/C=C1\NC(C)(C)Cc2c1ccc1ccccc21	14.5% (inactive)
NC(=O)CC(NC(=O)c1ccccc1)c1ccc(NCCOc2ccccc2)c([N+](=O)[O-])c1 (centres undefined)	1.2% (inactive)
COc1ccc(-n2c(Cc3cccn3C)nnc2SCC(=O)Nc2ccccc2C)cc1	57% (active)
CC(C)NC(=O)C1CCN(C2CCN(C(=O)c3cc4c(s3)CCCCC4)CC2)CC1	-13.9% (inactive)
Cc1ccc(NC(=O)Cc2ccccc2)c(C)c1	-29.9% (inactive)
Cc1nc(SCC(=O)N2CCN(c3ccccc3)CC2)c2oc3ccccc3c2n1	33.4% (inactive)
Cc1ccc(S(=O)(=O)Nc2ccccc2N2CCOCC2)cc1	-11.5% (inactive)
COc1ccc(-n2c(C)c(C(C)=O)c(C(C)=O)c2C)cc1OC	-0.8% (inactive)

SMILES	inhibition
Cc1cc(OCC(=O)NCCN2CCOCC2)cc(C)c1Cl	84.9% (active)
COCCCNC(c1ccccc1)c1ccncc1 (centres undefined)	-23.2% (inactive)
Cc1ccc[n+](CC(=O)/C=C2\N(C)c3ccccc3C2(C)C)c1	27.4% (inactive)
O=C(Cc1ccccc1)NCC(=O)N1CCN(c2ccccc2)CC1	-14.1% (inactive)
CCOCC(=O)Nc1c(C(=O)N2CCN(c3ncccn3)CC2)oc2ccccc12	-37.9% (inactive)
Cc1cccc(C)c1NC(=O)c1ccc(-c2ccc(Cl)cc2Cl)o1	73.6% (active)
O=C(NNC1=Nc2ccccc2SC1)c1ccccc1F	1.9% (inactive)
CC(C)Oc1ccccc1/C=N/NC(=O)c1ccccc1Cl	0.5% (inactive)
COc1cc(NC(=S)NCc2cccnc2)c(OC)cc1Cl	-26.2% (inactive)
O=C1C2C3C=CC(CO)(O3)C2C(=O)N1c1ccccc1-c1ccccc1 (centres undefined)	72.3% (active)
Cc1ccc(NC(=O)CCn2cnc3cc(C)c(C)cc32)cc1	-8.2% (inactive)
O=S(=O)(NC1CCCCC1)c1cccc(-c2nnc(-c3ccccc3)o2)c1	8.5% (inactive)
CCOc1ccc(OCC)c(NC(=O)CN2CCN(c3cccc(C)c3)C(C)C2)c1 (centres undefined)	29.9% (inactive)
Cc1ccsc1/C=C/c1ccc2ccccc2n1	27.3% (inactive)
Cc1cc(NC(=O)CN(C)C)c([N+](=O)[O-])cc1C	-1.4% (inactive)
CCc1nn2c(N)c(/C=C3\C=Nc4ccccc43)c(=O)nc2s1	-37.5% (inactive) and 2.9% (inactive)
CC(C)Cn1c(=O)c(C(=O)Nc2ccccc2S(N)(=O)=O)c(O)c2ccccc21	-2.7% (inactive)
N#Cc1c(NC(=O)c2ccccc2Cl)n(Cc2ccccc2)c2nc3ccccc3nc12	83.5% (active)
CC(C)N(C)Cc1nnnn1CC(=O)N(C)Cc1cccc(Cl)c1	-14.1% (inactive)
O=C(O)c1ccc(C=C(c2nc3ccccc3s2)c2nc3ccccc3s2)cc1	63.5% (active)
COc1ccc(S(=O)(=O)N2CCC(NC(=O)c3cccc(F)c3)CC2)cc1	-7.7% (inactive)
CCOC(=O)C1C(=O)NC(c2ccccc2)=NC1c1cccc(Br)c1 (centres undefined)	-36.5% (inactive)
CCOc1ccc(NC(=S)Nc2ccc(F)cc2)cc1	2.3% (inactive)
Cc1cccc(N(Cc2ccccc2)C(=O)c2ccc(S(C)(=O)=O)cc2)c1	5.8% (inactive)

SMILES	inhibition
O=C(NC(=S)Nc1ncccn1)c1ccc(Cl)cc1Cl	-41.6% (inactive)
Cc1nc(N/N=C/c2ccccn2)sc1C	91% (active)
C/C(=N\NC(=O)c1cccc2ccccc12)c1cccs1	-68.3% (inactive)
O=C(NCCN1C(=O)S/C(=C\c2ccc(F)cc2)C1=O)c1cccc(S(=O)(=O)N2CCOCC2)c1	21.8% (inactive)
O=c1c2ccccc2cnn1CCOc1cccc(Br)c1	-51.9% (inactive)
CCOC(=O)C(Cc1ccccc1)NC(=O)CNC(C)=O (centres undefined)	-11.4% (inactive)
COCCNC(=S)Nc1ccccc1Cc1ccccc1	45.2% (active)
COc1cccc(CC(=O)N2CCC(CCC(=O)Nc3cccc(OC)c3)CC2)c1	-3.8% (inactive)
O=C(Nn1cc(C(=O)Nc2ccccc2F)c2ccccc2c1=O)c1cnccn1	47.1% (active)
Cc1ccc(OCC(=O)Nc2ccc(N3CCN(C(=O)c4ccco4)CC3)cc2)cc1C	-9.9% (inactive)
CC1CCc2nc(/C(C#N)=C/c3ccncc3)sc2C1 (centres undefined)	64.3% (active)
CC(Oc1ccccc1)c1ccnc2nc(/N=C/N(C)C)nn12 (centres undefined)	-24.9% (inactive)
O=C(O)c1ccc(Nc2ncnc3scc(-c4ccccc4)c23)cc1	-63% (inactive)
COc1ccc(C(C)=O)cc1CC(=O)Nc1ccccc1-c1ccccc1	-4.6% (inactive)
COc1ccc(N/C=C/C(=O)c2ccccc2)cc1	-59% (inactive)
Cc1ccc2c(c1)N(C(=O)CCC(=O)NCc1cccnc1)CC(C)O2 (centres undefined)	-33% (inactive)
Oc1[nH]c2ccccc2c1C=Nc1ccc2c(c1)OCO2	14.2% (inactive)
C=CCc1cc(Cl)ccc1OCCOCCNCCOC	-24.9% (inactive)
CN(CCOC(=O)c1ccco1)Cc1ccccc1	3.9% (inactive)
CN1C(=S)SC(/[N+]([O-])=C/c2ccc(Cl)cc2)C1(C)C (centres undefined)	12% (inactive)
O=C(Nc1ccc(O)cc1)c1cc2ccccc2c(=O)s1	-2.1% (inactive)
C#CCNC(=O)/C=C/c1ccc(C)cc1	-42.9% (inactive)

Reference: PubChem BioAssay AID1578 (Sanford-Burnham Center for Chemical Genomics, 2009)
